According to PubChem BioAssay (EPA / NIEHS):
Calls of active or inactive are those of the source. The calls were made as follows: active = hit-call score of the fitted dose curve at least 0.9, where 1 is the maximum; inactive = score below 0.9.

Columns and labels:
[1] = read-out: Vascular endothelial growth factor receptor 2 (Homo sapiens) (UniProt P35968); assay: BSK_4H_VEGFRII: BioMAP Diversity Plus: 4H Assay for Vascular endothelial growth factor receptor 2 (VEGFR2) Biomarker Activity (AID 2283031); conditions: primary human endothelial cells (HUVEC); actives raise or lower the signal
Procedure, shortened: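 In this multiplexed HUVEC system, biomarker ELISA was performed after 24 h chemical exposure. Parallel SRB staining (TCA fixation, 560 nm) tracked cytotoxicity; DMSO served as baseline.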

[2] = read-out: Human Leukocyte Antigen - DR isotype (HLADR), HLA-DRA (gene 3122); assay: BSK_BE3C_HLADR: BioMAP Diversity Plus: BE3C Assay for Human Leukocyte Antigen - DR isotype (HLADR) Biomarker Activity (AID 2283032); conditions: primary human bronchial epithelial cells; actives raise or lower the signal
Procedure, shortened: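 ELISA read-out of HLA-DR on human lung bronchial epithelial primary cells, measured 24 h post-dosing. Both increases and decreases were scored relative to DMSO vehicle.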

[3] = read-out: Vascular cell adhesion molecule 1 (VCAM1), VCAM1 (gene 7412); assay: BSK_4H_VCAM1: BioMAP Diversity Plus: 4H Assay for Vascular cell adhesion molecule 1 (VCAM1) Biomarker Activity (AID 2283033); conditions: primary human endothelial cells (HUVEC); actives raise or lower the signal;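 also: cell-surface VCAM-1 protein measured by ELISA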
Procedure, shortened: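 ELISA read-out of VCAM-1 on human umbilical vein endothelium 24 hours after chemical dosing; gain or loss of signal was fitted relative to DMSO, with sulforhodamine B staining of parallel cultures flagging overt cytotoxicity.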

[4] = read-out: Interferon-gamma inducible Protein 10 (IP10), CXCL10 (gene 3627); assay: BSK_BE3C_IP10: BioMAP Diversity Plus: BE3C Assay for Interferon-gamma inducible Protein 10 (IP10) Biomarker Activity (AID 2283034); conditions: primary human bronchial epithelial cells; actives raise or lower the signal
Procedure, shortened: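 Chemical is dosed onto human lung bronchial epithelial primary cells, cultures are incubated 24 h, and IP-10 is then quantified by ELISA. Gain or loss of signal is fitted in both directions relative to DMSO.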

[5] = read-out: Transforming growth factor beta 1 (TGFb1), TGFB1 (gene 7040); assay: BSK_BE3C_TGFb1: BioMAP Diversity Plus: BE3C Assay for Transforming growth factor beta 1 (TGFb1) Biomarker Activity (AID 2283036;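 also: TGF-b1 protein level measured by ELISA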); conditions: primary human bronchial epithelial cells; actives raise or lower the signal
Procedure, shortened: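 Primary human lung bronchial epithelial cells; compound exposure 24 h; TGF-b1 by ELISA; bidirectional fit, DMSO baseline. Parallel SRB total-protein staining for cytotoxicity.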

[6] = read-out: Plasminogen activator inhibitor-1 (PAI1), SERPINE1 (gene 5054); assay: BSK_BE3C_PAI1: BioMAP Diversity Plus: BE3C Assay for Plasminogen activator inhibitor-1 (PAI1) Biomarker Activity (AID 2283037); conditions: primary human bronchial epithelial cells; actives raise or lower the signal
Procedure, shortened: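 Primary human lung bronchial epithelial cells; chemical dosing; 24 h; PAI-1 measured by ELISA; bidirectional fit referenced to DMSO as negative control.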

[7] = read-out: urokinase plasminogen activator (uPA), PLAU (gene 5328); assay: BSK_BE3C_uPA: BioMAP Diversity Plus: BE3C Assay for urokinase plasminogen activator (uPA) Biomarker Activity (AID 2283038); conditions: primary human bronchial epithelial cells; actives raise or lower the signal;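 also: uPA protein level quantified by ELISA in cell cultures; uPA read one day after compound addition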
Procedure, shortened: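 Using confluent primary human lung bronchial epithelial cultures, we dosed chemicals, waited 24 h, then ran a uPA ELISA, fitting bidirectionally against DMSO.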

[8] = read-out: Urokinase-type plasminogen activator receptor (uPAR), PLAUR (gene 5329); assay: BSK_BE3C_uPAR: BioMAP Diversity Plus: BE3C Assay for Urokinase-type plasminogen activator receptor (uPAR) Biomarker Activity (AID 2283039); conditions: primary human bronchial epithelial cells; actives raise or lower the signal;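 also: uPAR protein level measured by ELISA on the cells; cells exposed to compound for one day before measurement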
Procedure, shortened: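 Human bronchial epithelial primary cells; chemical exposure 24 h; uPAR by ELISA; bidirectional fit vs DMSO control.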

[9] = read-out: Interleukin-6 (IL6), IL6 (gene 3569); assay: BSK_CASM3C_IL6: BioMAP Diversity Plus: CASM3C Assay for Interleukin-6 (IL6) Biomarker Activity for (AID 2283040); conditions: primary human coronary artery smooth muscle cells; actives raise or lower the signal
[10] = read-out: Tissue plasminogen activator (tPA), PLAT (gene 5327); assay: BSK_BE3C_tPA: BioMAP Diversity Plus: BE3C Assay for Tissue plasminogen activator (tPA) Biomarker Activity (AID 2283041); conditions: primary human bronchial epithelial cells; actives raise or lower the signal;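 also: tPA level quantified by ELISA one day after compound addition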
Procedure, shortened: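 Primary human lung bronchial epithelial cultures receive test chemical; after 24 h, tPA is quantified by ELISA, and gain or loss of signal is fitted bidirectionally relative to DMSO baseline.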

[11] = read-out: Interleukin-8 (IL8), CXCL8 (gene 3576); assay: BSK_CASM3C_IL8: BioMAP Diversity Plus: CASM3C Assay for Interleukin-8 (IL8) Biomarker Activity (AID 2283042); conditions: primary human coronary artery smooth muscle cells; actives raise or lower the signal;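 also: IL-8 protein level quantified by ELISA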
[12] = read-out: Human Leukocyte Antigen - DR isotype (HLADR), HLA-DRA (gene 3122); assay: BSK_CASM3C_HLADR: BioMAP Diversity Plus: CASM3C Assay for Human Leukocyte Antigen - DR isotype (HLADR) Biomarker Activity (AID 2283043); conditions: primary human coronary artery smooth muscle cells; actives raise or lower the signal;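 also: cell-surface HLA-DR protein level quantified by ELISA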
[13] = read-out: Macrophage colony-stimulating factor (MCSF), CSF1 (gene 1435); assay: BSK_CASM3C_MCSF: BioMAP Diversity Plus: CASM3C Assay for Macrophage colony-stimulating factor (MCSF) Biomarker Activity (AID 2283044); conditions: primary human coronary artery smooth muscle cells; actives raise or lower the signal;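 also: M-CSF protein amount quantified by ELISA after 24 h exposure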
[14] = read-out: Low-density lipoprotein receptor (LDLR), LDLR (gene 3949); assay: BSK_CASM3C_LDLR: BioMAP Diversity Plus: CASM3C Assay for Low-density lipoprotein receptor (LDLR) Biomarker Activity (AID 2283045); conditions: primary human coronary artery smooth muscle cells; actives raise or lower the signal;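 also: LDLR protein level on the cell surface quantified by ELISA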
[15] = read-out: Monocyte Chemoattractant Protein-1 (MCP1), CCL2 (gene 6347); assay: BSK_CASM3C_MCP1: BioMAP Diversity Plus: CASM3C Assay for Monocyte Chemoattractant Protein-1 (MCP1) Biomarker Activity (AID 2283046); conditions: primary human coronary artery smooth muscle cells; actives raise or lower the signal;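 also: MCP-1 level quantified by ELISA 24 h after dosing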
[16] = BSK_CASM3C_Proliferation: Cell Proliferation Assessment in the BioMAP Diversity Plus: CASM3C Assay (AID 2283047); conditions: primary human coronary artery smooth muscle cells;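 also: sulforhodamine B total protein stain as relative cell number at 560 nm; sub-confluent cells exposed 48 h before staining; fitted both ways against DMSO so gain or loss of cell number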
[17] = read-out: Monokine induced gamma interferon (MIG), CXCL9 (gene 4283); assay: BSK_CASM3C_MIG: BioMAP Diversity Plus: CASM3C Assay for Monokine induced gamma interferon (MIG) Biomarker Activity (AID 2283048); conditions: primary human coronary artery smooth muscle cells; actives raise or lower the signal;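 also: MIG protein level measured by ELISA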
[18] = read-out: serum amyloid A (SAA), SAA1 (gene 6288); assay: BSK_CASM3C_SAA: BioMAP Diversity Plus: CASM3C Assay for serum amyloid A (SAA) Biomarker Activity (AID 2283049); conditions: primary human coronary artery smooth muscle cells; actives raise or lower the signal;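 also: SAA protein level quantified by ELISA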
[19] = BSK_CASM3C_SRB: Viability Assessment in the BioMAP Diversity Plus: CASM3C Assay (AID 2283050); conditions: primary human coronary artery smooth muscle cells;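 also: total protein by SRB staining as cytotoxicity measure in parallel cultures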

Measured: outcome

CN(C)[C@@H]1C(=O)C(C(N)=O)=C(O)[C@@]2(O)C(=O)C3=C(O)c4c(O)cccc4[C@@](C)(O)[C@H]3C[C@@H]12
inactive: all assays above

O=C(Oc1ccc(Br)cc1)N1CCN2CCC1CC2
inactive: all assays above

N#CC(Br)Br
inactive: all assays above

OCCOCCO
inactive: all assays above

OCCCBr
inactive: all assays above

Oc1ccccc1Cl
inactive: all assays above

ClCCOCCCl
inactive: all assays above
